The target in assay [1] is Lysosomal acid glucosylceramidase (Homo sapiens) (UniProt P04062). Nature of the assay: Glucocerebrosidase-p2 (AID 348; in the data active = potency below about 10 µM; also: potency is read from the fitted curve at half-maximal effect). As to conditions: purified GBA, blue fluorogenic substrate, 40 min. In a few lines:
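Compounds titrated from 0.6 nM upwards against 0.2 nM enzyme in pH 5.9 citric acid/KH2PO4, taurocholate, tween-20; blue fluorogenic substrate 80 uM, 40 min room temperature, stopped and read Ex 365/Em 440 for AC50.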

Assay [2] deals with Pyruvate kinase (Leishmania mexicana) (UniProt Q27686). Nature of the assay: qHTS Validation Assay for Activators of Leishmania Mexicana Pyruvate Kinase (AID 959). The settings on record: purified L. mexicana pyruvate kinase, enzyme activity; series mostly up to 57.5 µM. In a few lines: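 Pyruvate kinase activity of E451W LmPYK (0.2 nM) was followed as ATP output after 1 h at room temperature with 0.5 mM PEP and 0.1 mM ADP, detected by PKLight luminescence.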

The target in assay [3] is Rap guanine nucleotide exchange factor 3 (Homo sapiens) (UniProt O95398). As to the kind of experiment: Confirmatory qHTS for antagonist of cAMP-regulated guanine nucleotide exchange factor 3 (EPAC1) (AID 1645880).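 Also: plate controls were DMSO only for no effect and full effect of the ATA control for full effect; nearly all actives have a fitted effect of over 55% in size.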 The settings on record: EPAC1 Rap1B-BODIPY-GDP exchange, fluorescence; series mostly up to 115 µM. In a few lines: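 Nucleotide exchange uses 100 nM EPAC1, 250 nM RAP1B-BODIPY-GDP and 50 uM GDP, with compounds in a concentration-titration series. After 5 min at room temperature, fluorescence (480 nm ex/540 nm em) is read every 5 min for 30 min. Data are normalized to control ATA and DMSO.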

The target in assay [4] is RecQ-like DNA helicase BLM (Homo sapiens) (UniProt P54132). Nature of the assay: qHTS Validation Assay for Inhibitors of Bloom's syndrome helicase (BLM) (AID 2364).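 Also: plate controls were DMSO vehicle for no effect and enzyme-free control for full effect.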 As to conditions: BLM helicase DNA unwinding, fluorescence, in vitro; series mostly up to 57.1 µM. In a few lines: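 Forked 20-bp duplex substrate (200 nM, TAMRA/BHQ-2) plus 2 mM ATP added after 15 min compound preincubation with 50 nM enzyme, pH 8.0, poly(dI-dC) 2.5 ug/ml. Strand separation followed by fluorescence (525/598 nm) over 2 h, normalized to enzyme-free and DMSO controls.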

Assay [5] is described as follows: NCATS anti-infectives library activity on HEK293 viability as a counter-qHTS vs the C. elegans viability qHTS (AID 1745854). Also: % is scaled to controls: 0 for no effect and ±100 for the full control effect. The settings on record: HEK293 viability counter-screen; series mostly up to 41.8 µM. In a few lines: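 Compounds were acoustically plated (several concentrations, 1:5, final up to 41.7 uM), then 1500 HEK293 cells added per well and incubated 24 hr at 37C, 5% CO2. CellTiter-Glo was added and luminescence read after 10 min.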

Assay [6] can be described thus: NCATS anti-infectives library activity on the primary C. elegans qHTS viability assay (AID 1745855; calls by dose curve). The settings on record: C. elegans worm area imaging, day 7; series mostly up to 41.8 µM. The essentials: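 Viability read-out is GFP fluorescence of PE254-GFP-FLuc C. elegans, measured by laser cytometry (488 nm) at day 0, 3 and 7. Ten L1 worms per well were incubated 7 days at 21 °C with compounds and bacterial capsules in S medium.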

The nature of assay [7]: Cell Viability - BJ (AID 421; calls by dose curve;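 also: potency is read from the fitted curve at half-maximal effect; cells exposed to compound for 40 hours at 37 °C before readout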). The settings on record: BJ fibroblast viability, qHTS. In a few lines: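 Cytotoxicity as drop in intracellular ATP (CellTiter-Glo, 20 min RT) after 40 hr compound exposure of BJ fibroblasts at 37 °C. Titrations scaled between DMSO and 100 uM tamoxifen, Hill-fitted for AC50.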
The nature of assay [8]: Cell Viability - HepG2 (AID 433; calls by dose curve;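 also: potency is read from the fitted curve at half-maximal effect; potency for ATP loss meaning cytotoxicity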). As to conditions: qHTS. In a few lines:
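In this qHTS format, a 40 h, 37 °C compound incubation of HepG2 cells in complete medium precedes a 20 min CellTiter-Glo step at room temperature. Tamoxifen and doxorubicin serve as positive controls; Hill-equation fits yield AC50.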

Assay [9] in a line: Cell Viability - MRC5 (AID 434; calls by dose curve;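 also: potency is read from the fitted curve at half-maximal effect; potency reflects cytotoxicity seen as loss of intracellular ATP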). The settings on record: MRC5 lung fibroblast viability, qHTS. The essentials: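 qHTS cytotoxicity in human lung fibroblast MRC5 cells; 40 hr treatment, 37 °C; cellular ATP by luciferase luminescence; DMSO = 0%, 100 uM tamoxifen = 100% inhibition; Hill-fit AC50.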
Assay [10] in a line: Cell Viability - N2a (AID 540).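 Also: plate controls were DMSO alone for no effect and tamoxifen control for full effect; nearly all actives have a fitted effect of over 45% in size.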 The settings on record: N2a mouse neuroblastoma cell viability; at 92.2 µM (top of the series). The essentials:
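Luminescent ATP signal (CellTiter-Glo, 20 min at room temperature) served as the viability read-out after N2a cells were treated with compounds for 40 hours at 37 °C. Concentration-response data were fitted to the Hill equation for AC50.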

Assay [11] can be described thus: Cell Viability - NIH 3T3 (AID 541).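 Also: plate controls were DMSO alone for no effect and tamoxifen positive control for full effect; nearly all actives have a fitted effect of over 25% in size.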 The settings on record: NIH 3T3 cell viability, qHTS; at 92.2 µM (top of the series). The essentials:
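Luminescent ATP signal (CellTiter-Glo) served as the viability read-out after NIH 3T3 cells were exposed to compounds over a concentration range for 40 hr at 37 °C. Hill-equation modelling of concentration-response data gave AC50.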

Assay [12] is described as follows: Cell Viability - HUV-EC-C (AID 542). Also: % is scaled to controls: 0 for no effect and ±100 for the full control effect; nearly all actives have a fitted effect of over 35% in size. The settings on record: HUV-EC-C endothelial cell viability, qHTS; series mostly up to 92.2 µM. The essentials: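 qHTS cytotoxicity: HUV-EC-C, 1000 cells/well, 5 hr settle, compound 40 hr 37 °C, CellTiter-Glo, luminescence. AC50 via Hill equation.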
A short description of assay [13]: Cell Viability - Renal Proximal Tubule (AID 545).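 Also: 0% = DMSO only and -100% = 100 µM tamoxifen; nearly all actives have a fitted effect of over 40% in size.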 As to conditions: renal proximal tubule cells viability; series mostly up to 91.7 µM. In a few lines: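 In this qHTS format, normal rat kidney-derived proximal tubule cells in complete culture medium receive compound titrations, then sit 40 hours at 37 °C before luciferase-based ATP quantitation; potency is reported as AC50 from concentration-response curves.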

A short description of assay [14]: Cell Viability - Mesenchymal (AID 546).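 Also: cells exposed to compound for 40 hours before reading; 0% = DMSO only and -100% = 100 µM tamoxifen.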 The settings on record: mesenchymal cells viability, qHTS; series mostly up to 91.7 µM. The essentials:
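AC50 values reflect the drop in intracellular ATP in a human kidney mesenchymal line derived from normal glomeruli. Treatment lasts 40 hr at 37 °C in complete medium, and the signal comes from CellTiter-Glo luminescence.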

For assay [15], the target named is Estrogen receptor (Homo sapiens) (UniProt P03372). Nature of the assay: qHTS assay for small molecule antagonists of estrogen receptor alpha signaling (AID 588513; active = well fitted curve in the direction sought with a large enough effect in the signal ratio, with a control signal flat, not every such curve was filed as active; inconclusive = small, poorly fitted or top-dose-only effect, or effect the other way, or a change in a side signal; inactive = no such curve, though single readings can be large or run the other way; the % refers to the signal ratio; also: potency is read from the fitted curve at half-maximal effect). The settings on record: ER-alpha-UAS-bla HEK293, beta-lactamase ratio, antagonist mode; series mostly up to 76.9 µM. In a few lines:
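Antagonist-mode qHTS in ER-alpha-UAS-bla HEK 293 cells: compound titration, 0.5nM estradiol for 18 h, CCF4 fluorescence, Hill-derived IC50.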

Assay [16] has the same target. As to the kind of experiment: qHTS assay for small molecule agonists of estrogen receptor alpha signaling (AID 588514; calls by dose curve;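 also: 0% = vehicle only and 100% = reference agonist; nearly all actives have a fitted effect of over 70% in size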). The settings on record: ER-alpha-UAS-bla HEK293, beta-lactamase ratio, 18 h; series mostly up to 76.8 µM. In a few lines: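 Cells were plated at 5000/well, incubated 4 hrs at 37 C, dosed with compound titration series, incubated 18 hrs at 37 C, loaded with CCF4 dye for 2 hrs at RT, then fluorescence was read.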

Assay [17] deals with Androgen receptor (Homo sapiens) (UniProt P10275). As to the kind of experiment: qHTS assay for small molecule agonists of androgen receptor signaling (AID 588515; active = well fitted curve in the direction sought with a large enough effect in the signal ratio, with a control signal flat; inconclusive = small, poorly fitted or top-dose-only effect, or effect the other way, or a change in a side signal; inactive = no such curve, though single readings can be large or run the other way; the % refers to the signal ratio; also: % is scaled to controls: 0 for no effect and ±100 for the full control effect). The settings on record: AR-UAS-bla HEK293, beta-lactamase ratio, agonist 16 h; active compounds read high. The essentials:
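EC50 and efficacy came from Hill fits of titrations (up to 92 uM) normalized to 30 nM R1881 as 100% and DMSO as 0%. Compound exposure was 16 h at 37 C on AR-UAS-bla HEK293 cells, with a 405/460/530 nm CCF4 fluorescence read.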

The target is the same in assay [18]. As to the kind of experiment: qHTS assay for small molecule antagonists of androgen receptor signaling (AID 588516; active = well fitted curve in the direction sought with a large enough effect in the signal ratio, with a control signal flat, not every such curve was filed as active; inconclusive = small, poorly fitted or top-dose-only effect, or effect the other way, or a change in a side signal; inactive = no such curve, though single readings can be large or run the other way; the % refers to the signal ratio; also: % is scaled to controls: 0 for no effect and ±100 for the full control effect). As to conditions: AR-UAS-bla HEK293, beta-lactamase ratio, antagonist mode, 16 h; series mostly up to 76.8 µM. In a few lines: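 Compounds tested in titration against 10 nM R1881 in AR-responsive bla reporter HEK 293 cells; CCF4 fluorescence (460/530 nm) after 16 h exposure gave IC50 and efficacy.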

In assay [19] the target is Glucocorticoid receptor (Homo sapiens) (UniProt P04150). Nature of the assay: qHTS assay for small molecule agonists of glucocorticoid receptor signaling (AID 588532; active = well fitted curve in the direction sought with a large enough effect in the signal ratio, with a control signal flat; inconclusive = small, poorly fitted or top-dose-only effect, or a change in a side signal; inactive = no such curve, though single readings can be large or run the other way; the % refers to the signal ratio;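 also: 100% = dexamethasone at 0.1 µM and 0% = DMSO only wells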). The settings on record: HeLa MMTV-bla, beta-lactamase ratio, agonist, 18 h; active compounds read high; percent of dexamethasone control, DMSO zero. The essentials:
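Agonist-mode qHTS: GRE-driven beta-lactamase in HeLa cells exposed 18 h to titrated compounds (up to 92 uM), then CCF4 ratio read after 2 h at RT; Hill-fitted EC50, efficacy relative to 0.1 uM dexamethasone.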

Assay [20] is described as follows: qHTS assay for cell viability of HEK293 cells (AID 743288). Also: nearly all actives have a fitted effect of over 50% in size. Also: potency is read from the fitted curve at half-maximal effect. As to max response: % is scaled to controls: 0 for no effect and ±100 for the full control effect. The settings on record: ATP luminescence (CellTiter-Glo), 18 h; max response: active compounds read low. The essentials:
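Luminescent ATP quantitation served as the viability read-out. Cells (parental HEK293, 2,000/well) received compounds after at least 5 h at 37 C and were exposed for 18 h before a 30 min room-temperature reagent step.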

This note sets out measurements from PubChem BioAssay (NCATS).

Values joined by “and” are separate entries in the source; they are usually repeats but may differ in a detail not shown here. Equal values may be shown once. A number with no mark means an inactive call. A structure can be active in one record and inactive in another. Active and inactive are the calls of the source. Unless noted, calls follow the shape of the dose curve; as a rule, active = well fitted curve in the direction sought with a large enough effect; inconclusive = small, poorly fitted or top-dose-only effect, or another doubt; inactive = no such curve, though single readings can be large; an effect the other way counts as inactive or inconclusive. Bounds are passed on as bounds.

Sequence of Androgen receptor (Homo sapiens) (P10275 whole entry, looked up): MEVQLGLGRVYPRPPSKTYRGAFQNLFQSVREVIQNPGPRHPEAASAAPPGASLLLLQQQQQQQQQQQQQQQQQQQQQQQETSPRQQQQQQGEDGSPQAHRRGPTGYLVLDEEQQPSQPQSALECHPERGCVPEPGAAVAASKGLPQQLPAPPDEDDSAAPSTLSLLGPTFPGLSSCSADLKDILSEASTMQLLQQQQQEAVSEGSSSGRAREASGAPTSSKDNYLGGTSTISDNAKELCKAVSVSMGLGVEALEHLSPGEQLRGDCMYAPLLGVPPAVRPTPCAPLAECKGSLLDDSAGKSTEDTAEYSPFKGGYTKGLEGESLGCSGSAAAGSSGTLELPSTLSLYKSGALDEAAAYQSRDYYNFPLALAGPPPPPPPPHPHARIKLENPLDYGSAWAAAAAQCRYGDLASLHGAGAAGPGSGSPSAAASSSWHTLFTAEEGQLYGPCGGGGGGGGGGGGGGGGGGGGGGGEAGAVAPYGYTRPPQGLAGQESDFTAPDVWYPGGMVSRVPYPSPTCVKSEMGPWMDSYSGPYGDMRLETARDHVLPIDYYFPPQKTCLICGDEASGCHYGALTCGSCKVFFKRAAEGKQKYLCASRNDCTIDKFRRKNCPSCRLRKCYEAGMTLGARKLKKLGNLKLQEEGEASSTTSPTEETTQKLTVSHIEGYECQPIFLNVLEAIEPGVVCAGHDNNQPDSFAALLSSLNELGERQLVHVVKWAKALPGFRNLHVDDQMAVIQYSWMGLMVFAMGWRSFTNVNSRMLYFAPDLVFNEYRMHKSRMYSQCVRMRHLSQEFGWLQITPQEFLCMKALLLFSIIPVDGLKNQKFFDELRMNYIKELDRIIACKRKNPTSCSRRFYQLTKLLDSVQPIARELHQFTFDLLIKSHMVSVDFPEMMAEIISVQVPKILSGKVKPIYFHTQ
Sequence of Estrogen receptor (Homo sapiens) (P03372 whole entry, looked up): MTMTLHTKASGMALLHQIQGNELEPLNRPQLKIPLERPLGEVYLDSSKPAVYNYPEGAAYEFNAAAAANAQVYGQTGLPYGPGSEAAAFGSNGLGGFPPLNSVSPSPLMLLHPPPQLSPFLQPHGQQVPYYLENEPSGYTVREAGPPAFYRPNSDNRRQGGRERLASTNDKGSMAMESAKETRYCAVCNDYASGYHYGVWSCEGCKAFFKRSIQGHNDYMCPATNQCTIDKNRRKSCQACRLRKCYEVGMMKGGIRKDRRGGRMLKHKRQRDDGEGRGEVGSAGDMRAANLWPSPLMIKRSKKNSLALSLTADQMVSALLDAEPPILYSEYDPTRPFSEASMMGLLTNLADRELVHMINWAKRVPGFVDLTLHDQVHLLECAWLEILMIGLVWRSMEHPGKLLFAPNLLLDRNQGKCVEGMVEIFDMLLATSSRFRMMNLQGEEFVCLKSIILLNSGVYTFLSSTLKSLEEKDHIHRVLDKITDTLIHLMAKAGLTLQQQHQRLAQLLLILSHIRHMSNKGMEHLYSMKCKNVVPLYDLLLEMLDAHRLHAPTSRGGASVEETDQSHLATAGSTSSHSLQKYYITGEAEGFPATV
Sequence of Glucocorticoid receptor (Homo sapiens) (P04150 whole entry, looked up): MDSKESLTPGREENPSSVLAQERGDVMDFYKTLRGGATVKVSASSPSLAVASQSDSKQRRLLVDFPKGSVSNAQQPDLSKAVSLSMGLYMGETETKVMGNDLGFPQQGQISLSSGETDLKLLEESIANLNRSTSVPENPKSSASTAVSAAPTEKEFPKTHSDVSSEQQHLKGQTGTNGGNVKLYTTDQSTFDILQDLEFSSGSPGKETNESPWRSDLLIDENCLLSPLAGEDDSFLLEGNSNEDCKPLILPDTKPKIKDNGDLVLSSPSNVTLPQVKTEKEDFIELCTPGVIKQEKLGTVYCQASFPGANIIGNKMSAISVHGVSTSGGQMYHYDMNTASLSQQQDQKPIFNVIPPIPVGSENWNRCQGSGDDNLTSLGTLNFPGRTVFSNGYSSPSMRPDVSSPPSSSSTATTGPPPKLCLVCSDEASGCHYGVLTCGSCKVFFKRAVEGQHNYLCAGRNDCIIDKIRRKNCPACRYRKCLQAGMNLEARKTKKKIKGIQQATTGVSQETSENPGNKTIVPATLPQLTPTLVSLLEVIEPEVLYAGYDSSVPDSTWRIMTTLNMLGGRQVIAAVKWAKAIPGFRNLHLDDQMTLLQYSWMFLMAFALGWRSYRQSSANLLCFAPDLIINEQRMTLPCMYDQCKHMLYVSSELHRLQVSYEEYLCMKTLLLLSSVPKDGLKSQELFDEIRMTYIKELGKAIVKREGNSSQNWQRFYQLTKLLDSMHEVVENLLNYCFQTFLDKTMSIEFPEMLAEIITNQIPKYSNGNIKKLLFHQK
Sequence of RecQ-like DNA helicase BLM (Homo sapiens) (P54132 whole entry, looked up): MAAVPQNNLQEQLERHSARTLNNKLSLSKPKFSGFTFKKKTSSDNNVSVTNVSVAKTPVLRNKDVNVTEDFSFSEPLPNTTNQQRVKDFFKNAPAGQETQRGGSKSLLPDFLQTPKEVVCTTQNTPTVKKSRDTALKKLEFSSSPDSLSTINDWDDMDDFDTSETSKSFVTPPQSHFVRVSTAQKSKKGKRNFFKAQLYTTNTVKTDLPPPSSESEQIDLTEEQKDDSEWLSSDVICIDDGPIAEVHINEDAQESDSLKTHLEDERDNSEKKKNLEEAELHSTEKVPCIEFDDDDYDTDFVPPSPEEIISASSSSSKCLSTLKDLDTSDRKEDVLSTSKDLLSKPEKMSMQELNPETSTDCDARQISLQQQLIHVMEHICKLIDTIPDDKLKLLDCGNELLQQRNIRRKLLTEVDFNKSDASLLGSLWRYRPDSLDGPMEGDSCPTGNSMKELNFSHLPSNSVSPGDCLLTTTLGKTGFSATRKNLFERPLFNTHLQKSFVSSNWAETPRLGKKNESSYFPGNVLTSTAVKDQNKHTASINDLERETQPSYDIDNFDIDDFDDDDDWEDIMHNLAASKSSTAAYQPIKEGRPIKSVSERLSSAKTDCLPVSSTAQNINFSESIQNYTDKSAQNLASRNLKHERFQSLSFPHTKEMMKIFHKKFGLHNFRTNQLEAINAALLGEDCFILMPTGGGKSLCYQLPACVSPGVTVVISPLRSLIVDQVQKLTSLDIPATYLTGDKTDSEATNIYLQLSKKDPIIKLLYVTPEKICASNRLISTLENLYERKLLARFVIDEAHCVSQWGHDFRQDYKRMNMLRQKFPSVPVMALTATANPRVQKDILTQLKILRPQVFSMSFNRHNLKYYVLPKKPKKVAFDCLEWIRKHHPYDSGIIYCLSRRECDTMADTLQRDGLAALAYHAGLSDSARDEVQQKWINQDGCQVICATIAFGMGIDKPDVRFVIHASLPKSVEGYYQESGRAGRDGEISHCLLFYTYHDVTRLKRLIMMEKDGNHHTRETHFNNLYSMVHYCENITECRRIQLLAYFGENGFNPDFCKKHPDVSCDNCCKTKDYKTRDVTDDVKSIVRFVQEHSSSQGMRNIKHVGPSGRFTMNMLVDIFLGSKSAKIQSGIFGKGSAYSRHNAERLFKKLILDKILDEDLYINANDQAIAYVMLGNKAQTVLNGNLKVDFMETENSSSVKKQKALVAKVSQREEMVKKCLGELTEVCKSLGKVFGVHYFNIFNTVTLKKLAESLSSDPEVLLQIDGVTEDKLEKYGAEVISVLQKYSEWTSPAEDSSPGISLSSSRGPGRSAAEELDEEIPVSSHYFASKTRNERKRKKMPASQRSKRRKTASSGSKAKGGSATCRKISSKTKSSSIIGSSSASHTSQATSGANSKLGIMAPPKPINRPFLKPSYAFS
Sequence of Pyruvate kinase (Leishmania mexicana) (Q27686 2-499 E452W): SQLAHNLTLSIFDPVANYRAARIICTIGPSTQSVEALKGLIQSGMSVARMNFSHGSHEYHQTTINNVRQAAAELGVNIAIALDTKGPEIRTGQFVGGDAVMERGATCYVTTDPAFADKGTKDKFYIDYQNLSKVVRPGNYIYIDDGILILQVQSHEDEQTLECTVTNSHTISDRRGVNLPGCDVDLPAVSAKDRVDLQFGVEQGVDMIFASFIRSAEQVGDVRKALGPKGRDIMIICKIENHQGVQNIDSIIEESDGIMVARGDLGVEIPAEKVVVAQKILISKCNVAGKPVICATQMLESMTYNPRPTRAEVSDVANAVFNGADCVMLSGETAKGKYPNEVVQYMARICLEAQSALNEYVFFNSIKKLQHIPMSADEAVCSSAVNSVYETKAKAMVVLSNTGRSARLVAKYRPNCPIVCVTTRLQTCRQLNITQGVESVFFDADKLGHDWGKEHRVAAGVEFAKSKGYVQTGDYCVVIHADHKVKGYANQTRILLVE
Sequence of Lysosomal acid glucosylceramidase (Homo sapiens) (P04062 whole entry, looked up): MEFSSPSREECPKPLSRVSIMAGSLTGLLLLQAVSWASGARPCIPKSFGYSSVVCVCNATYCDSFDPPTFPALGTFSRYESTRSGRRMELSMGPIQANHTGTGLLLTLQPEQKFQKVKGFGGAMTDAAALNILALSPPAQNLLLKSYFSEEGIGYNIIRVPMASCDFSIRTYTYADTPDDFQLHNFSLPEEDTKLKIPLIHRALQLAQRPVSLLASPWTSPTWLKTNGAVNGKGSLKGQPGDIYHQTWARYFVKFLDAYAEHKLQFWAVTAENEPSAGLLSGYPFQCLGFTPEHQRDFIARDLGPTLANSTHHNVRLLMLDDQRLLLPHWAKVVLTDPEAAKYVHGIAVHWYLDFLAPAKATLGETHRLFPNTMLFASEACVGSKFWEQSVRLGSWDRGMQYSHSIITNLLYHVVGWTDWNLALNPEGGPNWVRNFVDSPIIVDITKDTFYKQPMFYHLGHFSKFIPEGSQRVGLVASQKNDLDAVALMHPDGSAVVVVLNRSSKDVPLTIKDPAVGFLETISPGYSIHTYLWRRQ

Take `N[C@@H](CCP(=O)(O)O)C(=O)O`: the Potency in assay [1] is above 11.4 µM.
Turning to `N#CC(C#N)=Cc1ccc([N+](=O)[O-])c(O)c1`, the Potency in [2] is 20 µM (active).
In the case of `CCCn1c(C)c(C(=O)c2cccc3ccccc23)c2ccccc21`, the Potency result in [3] is “inactive”.
For the compound `CN1CCc2cc(O)cc3c2C1Cc1ccc(O)c(O)c1-3` (configuration not stated), the Potency entry in assay [4] was “inactive”.
Still for that read-out and setting: then `COc1cc(CCN)ccc1O`, with “inactive”.
As to `O=NN1CCCC1c1cccnc1` (configuration not stated), the Potency entry in assay [5] and in assay [6] was “inactive” each time.
Regarding `CC(C)(c1ccc(OCC2CO2)cc1)c1ccc(OCC2CO2)cc1` (configuration not stated), the Potency in [7] is above 92 µM; in assay [8], above 92 µM; in assay [9], above 92 µM; in [15], 31.6 µM [inconclusive] (active); in assay [20] it was 70.8 µM (active). For the same compound, the results for the activity change, negative = cytotoxicity in [10] and in assay [11] were -4.11% and -5.07%, respectively. Besides, the outcome in [12], in [13], in assay [14] and in assay [18] was inactive. The Potency entry in assay [16] is “inactive”. Besides, the activation in [17] is 11.4% and -15.4%; in assay [19] it was -1.68% and 2.51%. The max response in [20] was -24%.
